According to PubChem BioAssay (NCATS):
Records with an inconclusive call do not appear. Active and inactive are the calls of the source. Unless noted, calls come from the whole dose curve; as a rule, active = well fitted curve in either direction with a large enough effect (not every such curve was filed as active); inconclusive = small, poorly fitted or top-dose-only effect, or another doubt; inactive = flat fitted curve, though single readings scatter.

Key:
[1] = target: Mitogen-activated protein kinase 10 (Mus musculus) (UniProt Q61831); assay: JNK3 AlphaScreen Assay (AID 530);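 note: kinase came from lysate of stimulated human HepG2 cells; signal reports phosphorylation of biotinylated GST-cJun 1-79 at Ser73 with 10 µM ATP; % is set by controls: 0 for no effect and ±100 for the full control effect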
Method in brief: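 qHTS titrations with 15 min compound pre-incubation before adding ATP (10 uM final). Read-out: AlphaScreen of Ser73-phosphorylated biotin-GST-cJun using HepG2 lysate JNK3 activated by IL-1β and TNFα.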

[2] = target: Cytochrome P450 3A4 (Homo sapiens) (UniProt P08684); assay: qHTS Assay for Activators of Cytochrome P450 3A4 (AID 885; active = well fitted curve in the direction sought with a large enough effect; an effect the other way counts as inactive or inconclusive; note: nearly all actives have a fitted effect of over 65% in size; note: potency is the fitted concentration of half-maximal effect)
Method in brief: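 Luminescent readout of luciferin formed from 25 uM Luciferin-PPXE (KM level) by 20 nM CYP3A4 in 200 mM KPO4, with 60 min NADPH-driven reaction at room temperature after 10 min compound exposure. Ketoconazole (57 uM) defined 100% inhibition.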

[3] = Confirmation and Secondary Assay for Modulators of Hemoglobin Beta Chain Splicing at IVS2 654 locus (AID 910; active = well fitted curve in the direction sought with a large enough effect; an effect the other way counts as inactive or inconclusive;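 note: HeLa cells stably carrying EGFP split by mutant beta-globin IVS2-654 intron; % of control where 0% means no effect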)
Method in brief: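 Readout: per-well total peak green fluorescence (488 nm ex, 500–520 nm em) from objects 5–250 µm, reflecting correct splicing of an EGFP-654 reporter. Compounds were applied for 2 days at 37 °C to overnight-plated HeLa EGFP-654 cells; controls were DMSO and 500 nM IVS2-654 PNA.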

[4] = Confirmation and Secondary Assay for Modulators of Hemoglobin Beta Chain Splicing at IVS2 705 locus (AID 930; active = well fitted curve in the direction sought with a large enough effect; an effect the other way counts as inactive or inconclusive;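 note: HeLa cells stably expressing the EGFP-705 splicing reporter; GFP fluorescence per well restored by corrected splicing of the IVS2-705 intron in EGFP; % of control where 0% means no effect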)
Method in brief: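 Read-out: total peak GFP fluorescence per well (488 nm excitation, 500-520 nm emission) by laser-scanning cytometry. Cells: HeLa EGFP-705 splicing reporter, 2 days compound exposure in Optimem/2% FCS.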

[5] = qHTS Assay for Lipid Storage Modulators (AID 1519; calls by dose curve); details: Drosophila S3 cells, BODIPY lipid droplet/cell ratio, laser cytometry, cells loaded with oleic acid; for activity change, negative = inhibition: at 57.5 µM (top of the series)
Method in brief: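 Cells seeded at 5,000 per well were treated with compounds over a concentration series and loaded with oleic acid (400 uM, as added). Lipid droplet fluorescence (488 nm excitation, 500-530 nm channel) was read by laser-scanning cytometry and normalized to 20 uM Triacsin C.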

[6] = target: Ubiquitin carboxyl-terminal hydrolase 1 (Homo sapiens) (UniProt O94782); assay: Inhibitors of USP1/UAF1: Pilot qHTS (AID 504865; active = well fitted curve in the direction sought with a large enough effect; an effect the other way counts as inactive or inconclusive;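 note: rhodamine fluorescence freed from ubiquitin-rhodamine substrate followed over time; top concentration of the series differs between compounds; % is set by controls: 0 for no effect and ±100 for the full control effect; nearly all actives have a fitted effect of over 35% in size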)
Method in brief: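 Deubiquitinase activity followed as kinetic rhodamine fluorescence release from 150 nM Ub-Rho. 1 nM USP1/UAF1 with compound, after 15 min room-temperature preincubation, in HEPES pH 7.8 buffer containing TCEP, EDTA, BSA and Tween-20.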

[7] = system: HIV-1 nucleocapsid protein NCp7 (binding to TG oligonucleotide); assay: HIV Nucleocapsid (AID 346; call rule not given here;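 note: potency is the fitted concentration of half-maximal effect; potency is for inhibitors that block NC binding and lower polarization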); details: HIV-1 NC / fluorescein-TGTGTGTG probe, fluorescence polarization
Method in brief: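 10 nM TG4xF probe with 100 nM nucleocapsid protein in high-salt Hepes pH 7.5 (250mM NaCl) containing 1uM ZnCl2 and reducing agents. Compound inhibition of binding was read as fluorescein polarization after 1 hr at room temperature.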

[8] = target: Lysosomal acid glucosylceramidase (Homo sapiens) (UniProt P04062); assay: Glucocerebrosidase-p2 (AID 348; in the data active = potency below about 10 µM; note: potency is the fitted concentration of half-maximal effect); details: purified GBA, blue fluorogenic substrate, 40 min
Method in brief: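 Normal human glucocerebrosidase (0.2 nM) with blue fluorogenic substrate (80 uM final) in citrate/phosphate pH 5.9 with 10mM sodium taurocholate, 0.01% tween-20; 40 min RT, NaOH/glycine stop; fluorescence Ex 365/Em 440; AC50 from a titration from 0.6 nM upwards.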

[9] = AP1 Signaling Pathway (AID 357);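 note: ME-180 reporter cells stimulated with EGF at its EC50 level; % is set by controls: 0 for no effect and ±100 for the full control effect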
Method in brief: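 Modulation of EGF-driven AP-1 transcription was assessed with a beta-lactamase reporter in ME-180 cells. Compound and EC50 EGF were co-incubated 5 hours at 37 °C before 2.5-hour CCF4 loading at room temperature and dual-emission reading.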

[10] = NFAT Signaling Pathway (AID 444); details: Jurkat NFAT-bla M1, carbachol, beta-lactamase ratio, 5 h; at 7.69 µM (top of the series);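 note: carbachol stimulus at about its EC50 of 1 µM final; % is set by controls: 0 for no effect and ±100 for the full control effect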
Method in brief: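 Read-out: CCF4 FRET ratio (460 nm/530 nm) after 1 h RT dye loading, used for %activity and AC50 from titration series. Cells: Jurkat NFAT-β-lactamase/M1 line, treated with compound plus 1 uM carbachol for 5 h, 37 °C.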

[11] = Stat Signaling Pathway (AID 446);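 note: ME-180 cervical cancer cells given 40 pM IL-6 alongside compound; SIE-controlled beta-lactamase reporter measured as 460/530 nm FRET emission ratio; % is set by controls: 0 for no effect and ±100 for the full control effect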
Method in brief: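 FRET read-out (405 nm excitation, 460/530 nm emission) of a beta-lactamase reporter under a STAT-inducible element in ME-180 cervical carcinoma cells. Cells with compound receive 40 pM IL-6 for 5 h. Values are normalised to AC90 stimulation and AC90 JAK-inhibitor controls.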

[12] = target: Glucocorticoid receptor (Homo sapiens) (UniProt P04150); assay: GR-EFC Redistribution (AID 451; calls by dose curve; note: potency is the fitted concentration of half-maximal effect); details: CHO-K1 GR-EFC translocation, beta-gal luminescence, 2 h
Method in brief: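 Translocation of GR-ED fusion to nuclear EA restores b-gal, read by luminescence after 1 h room-temperature detection. Engineered CHO-K1 biosensor cells, 1,000/well, exposed 2 h at 37 C to titrations up to 46 uM final.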

[13] = Primary qHTS for small molecule stabilizers of the endoplasmic reticulum resident proteome: Secreted ER Calcium Modulated Protein (SERCaMP) assay (AID 1508630; active = well fitted curve in the direction sought with a large enough effect; an effect the other way counts as inactive or inconclusive; note: % is set by controls: 0 for no effect and ±100 for the full control effect)
Method in brief: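 The SH-SY5Y reporter protocol was run at 3 concentrations up to 38.3 uM (primary) or 11 concentrations (follow-up): 16 h compound, 100 nM thapsigargin for 4 h, then extracellular luciferase luminescence.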

[14] = target: Cytochrome P450 1A2 (Homo sapiens) (UniProt P05177); assay: p450-cyp1a2 (AID 410; calls by dose curve; note: potency is the fitted concentration of half-maximal effect;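 for activity change, negative = inhibition: -100% = full effect of reference inhibitor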)
Method in brief: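 Luminescent demethylation readout: Luciferin-ME (100uM, equal to Km) turned over by 20nM CYP1A2 for 60 min at room temperature after NADPH regeneration addition, following 10 min compound preincubation. Normalization used 57 uM furafylline as full inhibition.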

[15] = target: Glucocorticoid receptor (Homo sapiens) (UniProt P04150); assay: GR-GFP Redistribution (AID 450;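 active = compounds whose dose series gives a full or clear partial fitted curve of increased nuclear translocation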; note: potency is the fitted concentration of half-maximal effect); details: U2OS GR-GFP nuclear translocation, laser cytometry, 2 h
[16] = target: 3',5'-cyclic-AMP phosphodiesterase 4B (Homo sapiens) (UniProt Q07343); assay: qHTS Assay for Inhibitors of PDE-IV (AID 607; active = well fitted activation curve with a large enough effect in the main read-out, with a control signal flat, not every such curve was filed as active; note: % of control where 0% means no effect)
Method in brief: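 Cell-based read-out of cAMP via a modified cyclic nucleotide-gated channel and membrane potential dye (535/590 nm) in HEK293 cells expressing PDE4 endogenously. Compounds tested up to 22.9 uM final; 100 uM RO 20-1724 reference.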

[17] = target: Cytochrome P450 3A4 (Homo sapiens) (UniProt P08684); assay: qHTS Assay for Inhibitors and Substrates of Cytochrome P450 3A4 (AID 884; active = well fitted curve in the direction sought with a large enough effect; an effect the other way counts as inactive or inconclusive; note: nearly all actives have a fitted effect of over 50% in size; note: potency is the fitted concentration of half-maximal effect)
Method in brief: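 Luminescent readout of luciferin produced by CYP3A4 (20 nM) dealkylation of Luciferin-PPXE, 25 uM (its KM). NADPH-driven reaction ran 60 min at RT after 10 min compound preincubation; data scaled to 57 uM ketoconazole as 100% inhibition.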

[18] = target: Cytochrome P450 2D6 (Homo sapiens) (UniProt P10635); assay: qHTS Assay for Inhibitors and Substrates of Cytochrome P450 2D6 (AID 891; active = well fitted curve in the direction sought with a large enough effect; an effect the other way counts as inactive or inconclusive; note: potency is the fitted concentration of half-maximal effect; nearly all actives have a fitted effect of over 60% in size)
Method in brief: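 Luminescent read-out of luciferin formed by 5 nM human CYP2D6 demethylating 30 uM Luciferin-ME EGE (Km level) over 60 min at room temperature after NADPH regeneration addition. Data normalized to full inhibition by 1.43 uM quinidine.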

[19] = target: Cytochrome P450 2C19 (Homo sapiens) (UniProt P33261); assay: qHTS Assay for Inhibitors and Substrates of Cytochrome P450 2C19 (AID 899; active = well fitted curve in the direction sought with a large enough effect; an effect the other way counts as inactive or inconclusive; note: potency is the fitted concentration of half-maximal effect; nearly all actives have a fitted effect of over 60% in size)
Method in brief: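 5nM enzyme + 10uM Luciferin-H EGE (=KM), 50mM KPO4; cpd pin-transferred, 10 min 37C; NADPH regen, 60 min 37C; stopped w/ luciferin detection reagent, 20 min; luminescence. Normalized to 57uM ketoconazole (AC100).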

[20] = measured here: cell count channel max response
[21] = measured here: lipid channel max response

Sequence of Lysosomal acid glucosylceramidase (Homo sapiens) (P04062 whole entry, looked up): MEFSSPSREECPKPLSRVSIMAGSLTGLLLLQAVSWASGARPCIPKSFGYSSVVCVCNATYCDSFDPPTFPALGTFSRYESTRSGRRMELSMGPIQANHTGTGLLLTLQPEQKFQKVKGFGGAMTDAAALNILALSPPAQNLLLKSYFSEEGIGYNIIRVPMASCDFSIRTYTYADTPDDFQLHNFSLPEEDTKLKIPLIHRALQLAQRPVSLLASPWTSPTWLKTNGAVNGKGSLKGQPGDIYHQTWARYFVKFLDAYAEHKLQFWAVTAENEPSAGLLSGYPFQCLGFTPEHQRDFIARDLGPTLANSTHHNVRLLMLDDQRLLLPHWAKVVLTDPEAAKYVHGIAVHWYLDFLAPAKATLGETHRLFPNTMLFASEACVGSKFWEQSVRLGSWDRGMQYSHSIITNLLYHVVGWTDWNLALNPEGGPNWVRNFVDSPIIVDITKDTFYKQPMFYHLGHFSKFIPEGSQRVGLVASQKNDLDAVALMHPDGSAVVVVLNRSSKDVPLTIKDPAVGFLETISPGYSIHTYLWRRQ
Sequence of Cytochrome P450 3A4 (Homo sapiens) (P08684 whole entry, looked up): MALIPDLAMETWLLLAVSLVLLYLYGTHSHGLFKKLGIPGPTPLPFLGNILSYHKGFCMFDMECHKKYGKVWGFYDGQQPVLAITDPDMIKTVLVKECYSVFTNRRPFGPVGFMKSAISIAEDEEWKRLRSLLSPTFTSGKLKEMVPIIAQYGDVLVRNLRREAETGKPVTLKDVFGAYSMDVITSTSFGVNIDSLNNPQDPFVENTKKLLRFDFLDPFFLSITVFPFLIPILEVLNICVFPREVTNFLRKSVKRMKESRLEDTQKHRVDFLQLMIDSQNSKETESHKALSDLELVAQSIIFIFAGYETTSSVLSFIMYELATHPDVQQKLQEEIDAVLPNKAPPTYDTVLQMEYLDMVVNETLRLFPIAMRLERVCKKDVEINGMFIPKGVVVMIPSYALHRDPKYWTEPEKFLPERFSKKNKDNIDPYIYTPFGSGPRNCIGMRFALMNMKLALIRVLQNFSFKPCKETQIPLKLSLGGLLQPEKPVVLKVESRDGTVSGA
Sequence of 3',5'-cyclic-AMP phosphodiesterase 4B (Homo sapiens) (Q07343 whole entry, looked up): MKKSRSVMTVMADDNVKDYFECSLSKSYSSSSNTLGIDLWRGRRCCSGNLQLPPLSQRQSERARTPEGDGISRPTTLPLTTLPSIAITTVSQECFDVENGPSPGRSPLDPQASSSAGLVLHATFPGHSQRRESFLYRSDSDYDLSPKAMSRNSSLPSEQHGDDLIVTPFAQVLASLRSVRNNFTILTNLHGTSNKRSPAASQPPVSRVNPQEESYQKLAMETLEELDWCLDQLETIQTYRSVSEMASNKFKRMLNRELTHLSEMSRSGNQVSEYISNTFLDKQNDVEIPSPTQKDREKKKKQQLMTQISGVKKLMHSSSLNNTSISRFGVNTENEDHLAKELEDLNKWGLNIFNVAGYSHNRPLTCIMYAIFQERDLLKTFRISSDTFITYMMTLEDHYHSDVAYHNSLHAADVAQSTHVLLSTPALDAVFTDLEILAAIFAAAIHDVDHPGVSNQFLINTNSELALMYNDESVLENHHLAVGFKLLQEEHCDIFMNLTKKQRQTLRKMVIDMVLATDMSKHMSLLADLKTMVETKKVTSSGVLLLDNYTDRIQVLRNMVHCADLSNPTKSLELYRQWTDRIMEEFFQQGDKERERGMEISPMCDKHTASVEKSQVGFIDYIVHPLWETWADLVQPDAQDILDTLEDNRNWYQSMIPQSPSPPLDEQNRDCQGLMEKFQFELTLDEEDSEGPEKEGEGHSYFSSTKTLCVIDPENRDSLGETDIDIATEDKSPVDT
Sequence of Cytochrome P450 1A2 (Homo sapiens) (P05177 whole entry, looked up): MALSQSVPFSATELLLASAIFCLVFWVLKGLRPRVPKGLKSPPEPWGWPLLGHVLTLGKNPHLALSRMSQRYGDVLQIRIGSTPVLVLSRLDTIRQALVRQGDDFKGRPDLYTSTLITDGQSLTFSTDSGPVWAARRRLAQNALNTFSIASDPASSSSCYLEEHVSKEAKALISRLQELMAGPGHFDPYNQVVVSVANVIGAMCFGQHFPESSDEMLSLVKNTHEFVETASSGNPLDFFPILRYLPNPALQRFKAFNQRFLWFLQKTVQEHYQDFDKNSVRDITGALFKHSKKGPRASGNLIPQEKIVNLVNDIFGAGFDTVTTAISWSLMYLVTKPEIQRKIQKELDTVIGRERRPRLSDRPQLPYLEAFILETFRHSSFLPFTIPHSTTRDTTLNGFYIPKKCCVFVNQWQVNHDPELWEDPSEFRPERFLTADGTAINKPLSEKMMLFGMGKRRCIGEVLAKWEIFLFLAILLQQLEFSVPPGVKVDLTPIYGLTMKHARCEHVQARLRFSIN
Sequence of Glucocorticoid receptor (Homo sapiens) (P04150 whole entry, looked up, the tested form may be a part): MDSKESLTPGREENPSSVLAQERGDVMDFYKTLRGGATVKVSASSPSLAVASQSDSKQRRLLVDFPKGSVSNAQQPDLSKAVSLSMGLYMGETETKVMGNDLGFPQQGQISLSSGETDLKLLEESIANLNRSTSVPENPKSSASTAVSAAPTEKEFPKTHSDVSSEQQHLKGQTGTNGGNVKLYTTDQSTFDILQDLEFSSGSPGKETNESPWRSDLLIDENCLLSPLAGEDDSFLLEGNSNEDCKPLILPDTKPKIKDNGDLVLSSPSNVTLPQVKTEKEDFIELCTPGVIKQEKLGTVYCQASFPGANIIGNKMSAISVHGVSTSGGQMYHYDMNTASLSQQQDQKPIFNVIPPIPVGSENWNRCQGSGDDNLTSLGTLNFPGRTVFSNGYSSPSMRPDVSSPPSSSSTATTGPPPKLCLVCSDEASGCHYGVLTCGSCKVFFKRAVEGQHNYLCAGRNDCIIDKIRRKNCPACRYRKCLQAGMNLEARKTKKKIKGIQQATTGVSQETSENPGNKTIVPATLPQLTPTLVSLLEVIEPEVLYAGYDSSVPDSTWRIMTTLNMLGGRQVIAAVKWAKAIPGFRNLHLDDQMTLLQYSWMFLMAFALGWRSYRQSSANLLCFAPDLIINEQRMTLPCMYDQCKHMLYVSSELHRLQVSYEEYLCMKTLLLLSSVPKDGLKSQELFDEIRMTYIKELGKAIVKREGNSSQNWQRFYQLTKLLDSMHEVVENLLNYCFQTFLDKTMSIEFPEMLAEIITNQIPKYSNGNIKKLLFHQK
Sequence of Ubiquitin carboxyl-terminal hydrolase 1 (Homo sapiens) (O94782 whole entry, looked up): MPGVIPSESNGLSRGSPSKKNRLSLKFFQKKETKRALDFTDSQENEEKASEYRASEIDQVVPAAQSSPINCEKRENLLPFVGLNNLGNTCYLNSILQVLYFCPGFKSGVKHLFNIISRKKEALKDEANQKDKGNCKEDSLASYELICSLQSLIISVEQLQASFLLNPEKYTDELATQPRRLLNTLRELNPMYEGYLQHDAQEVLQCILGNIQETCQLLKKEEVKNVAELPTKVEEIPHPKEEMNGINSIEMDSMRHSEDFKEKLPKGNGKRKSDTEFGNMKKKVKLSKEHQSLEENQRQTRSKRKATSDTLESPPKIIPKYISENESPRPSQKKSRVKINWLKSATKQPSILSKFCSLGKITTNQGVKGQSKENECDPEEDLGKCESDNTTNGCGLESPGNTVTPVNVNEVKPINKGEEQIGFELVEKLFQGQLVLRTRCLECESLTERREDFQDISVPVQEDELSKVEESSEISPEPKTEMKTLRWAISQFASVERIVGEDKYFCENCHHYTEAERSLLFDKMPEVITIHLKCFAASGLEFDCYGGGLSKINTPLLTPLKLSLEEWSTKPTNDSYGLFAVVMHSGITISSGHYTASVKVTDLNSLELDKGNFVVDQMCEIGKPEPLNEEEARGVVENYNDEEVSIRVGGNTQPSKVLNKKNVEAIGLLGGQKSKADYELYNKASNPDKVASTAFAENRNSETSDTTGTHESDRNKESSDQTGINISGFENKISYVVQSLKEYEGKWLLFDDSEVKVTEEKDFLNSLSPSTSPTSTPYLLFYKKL
Sequence of Cytochrome P450 2D6 (Homo sapiens) (P10635 whole entry, looked up): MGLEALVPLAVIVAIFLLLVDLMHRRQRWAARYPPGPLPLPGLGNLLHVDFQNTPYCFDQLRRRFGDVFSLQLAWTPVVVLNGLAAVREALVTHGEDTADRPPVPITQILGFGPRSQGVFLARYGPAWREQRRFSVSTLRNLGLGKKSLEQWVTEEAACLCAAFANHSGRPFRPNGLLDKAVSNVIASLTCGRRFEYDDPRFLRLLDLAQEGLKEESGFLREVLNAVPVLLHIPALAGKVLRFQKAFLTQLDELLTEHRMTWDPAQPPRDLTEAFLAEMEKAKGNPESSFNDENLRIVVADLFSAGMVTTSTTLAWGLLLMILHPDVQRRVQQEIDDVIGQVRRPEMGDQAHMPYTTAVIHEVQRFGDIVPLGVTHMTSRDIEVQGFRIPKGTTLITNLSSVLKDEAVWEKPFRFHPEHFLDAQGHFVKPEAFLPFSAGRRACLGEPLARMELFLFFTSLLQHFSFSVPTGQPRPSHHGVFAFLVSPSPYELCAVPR
Sequence of Cytochrome P450 2C19 (Homo sapiens) (P33261 whole entry, looked up): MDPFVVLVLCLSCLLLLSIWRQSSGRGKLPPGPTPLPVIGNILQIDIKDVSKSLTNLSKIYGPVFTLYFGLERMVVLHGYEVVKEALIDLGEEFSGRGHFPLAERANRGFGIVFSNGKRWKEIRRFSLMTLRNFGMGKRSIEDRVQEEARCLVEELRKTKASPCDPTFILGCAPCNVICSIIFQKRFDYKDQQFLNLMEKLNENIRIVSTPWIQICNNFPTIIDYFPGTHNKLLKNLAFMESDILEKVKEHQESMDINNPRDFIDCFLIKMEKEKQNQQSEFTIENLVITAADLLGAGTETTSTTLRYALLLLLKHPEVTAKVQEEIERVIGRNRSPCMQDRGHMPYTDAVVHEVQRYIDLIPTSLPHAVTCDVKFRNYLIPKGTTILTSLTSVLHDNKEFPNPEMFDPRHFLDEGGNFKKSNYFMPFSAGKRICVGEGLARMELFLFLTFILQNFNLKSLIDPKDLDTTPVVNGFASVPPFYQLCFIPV

C=CCc1ccc2c(c1)OCO2
inactive: outcome [1] | Potency [2] | Potency [3] | Potency [4] | activity change, negative = inhibition [5] 12.7% | Potency [6]
13.6%: max response [5, 20]
31.4%: max response [5, 21]

COc1ccc(NC(=O)N2CC3(CCN(C(=O)Oc4ccccc4)CC3)C2)cc1
inactive: Potency [7] > 20 µM | Potency [8] > 11.4 µM | outcome [9] | activity change, negative = inhibition [10] 3.27% | outcome [11] | Potency [12] > 46 µM | outcome [1] | outcome [13]

Clc1ccccc1-c1cncnc1NCCc1cnc[nH]1
inactive: Potency [8] > 11.4 µM | outcome [9] | activity change, negative = inhibition [10] -21.6% | Potency [15] > 46 µM | Potency [12] > 46 µM | outcome [1] | Potency [16] | Potency [6] | outcome [13]
active: Potency [14] 1.58 µM | Potency [17] 0.501 µM | Potency [18] 3.98 µM | Potency [19] 0.0126 µM

O=C(OC1CCN(CCCl)CC1)C(c1ccccc1)c1ccccc1
inactive: outcome [9] | outcome [11] | Potency [15] > 46 µM | Potency [12] > 46 µM | outcome [1] | Potency [16] | Potency [2] | activity change, negative = inhibition [5] 0.755%
active: Potency [14] 12.6 µM
-14.8%: max response [5, 21]
-17.2%: max response [5, 20]

COC(=O)N1CCC2(CCN(CC(C)C)CC2)CC1
inactive: Potency [7] > 20 µM | Potency [8] > 11.4 µM | outcome [9] | Potency [14] | outcome [11] | Potency [12] > 46 µM | outcome [1] | activity change, negative = inhibition [5] 0.631%
-7.4%: max response [5, 20]
-4.41%: max response [5, 21]

N#Cc1ccc(CN2CCC3(CC2)CCN(C(=O)Oc2ccccc2)CC3)cc1
active: Potency [2] 15.8 µM
-1.78%: max response [5, 21]
-4.88%: max response [5, 20]
inactive: Potency [7] > 20 µM | outcome [9] | Potency [14] | outcome [11] | Potency [12] > 46 µM | outcome [1] | Potency [16] | Potency [17] | activity change, negative = inhibition [5] 0.91%

O=C(Nc1ccccc1)N1CC2(CCN(C(=O)Oc3ccccc3)CC2)C1
active: Potency [14] 20 µM | Potency [2] 15.8 µM
9.38%: max response [5, 20]
inactive: Potency [8] > 11.4 µM | outcome [9] | activity change, negative = inhibition [10] 23.8% | outcome [11] | Potency [12] > 46 µM | outcome [1] | Potency [16] | Potency [17] | activity change, negative = inhibition [5] 7.64%
22.2%: max response [5, 21]

c1ccc(CN2CC[C@@]3(CCCNC3)C2)cc1
14.7%: max response [5, 21]
8.29%: max response [5, 20]
inactive: Potency [7] > 20 µM | Potency [8] > 11.4 µM | outcome [9] | Potency [14] | activity change, negative = inhibition [10] 2.89% | outcome [11] | Potency [12] > 46 µM | outcome [1] | Potency [16] | activity change, negative = inhibition [5] 3.83%
